pAkt inh – blocks phosphorylation of Akt | 360,000 compounds, 0.32% hits | activity change, % for hits at 50 µM | AID 651550 | Neuro2A IGF-stimulated pAkt S473 HTRF, 20 min; active compounds read low; in the data active means activity change below about -80%; inconclusive means mostly about -51% to -80%
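Neuro2A cells in DMEM with 0.5% FBS, overnight at 37 deg C, given compound at single 50 µM final, then IGF (6 nM final) for 20 min at 37 deg C. Lysed; phospho-Akt Ser473 by HTRF after 24 h, 665/615 ratio.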
KCNH2 3.1 inh – inhibitors of human KCNH2 3.1 potassium channel isoform | activity change, % (tested at about 1.8 µM) | 340,000 compounds, 0.95% hits | AID 720553 | U2OS KCNH2 3.1, thallium flux FluxOr; active compounds read low;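 active means maximum activity change below -70%; inconclusive means maximum activity change from -70% to -50%; inactive means maximum activity change above -50%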;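 further: thallium influx rate constant from kinetic fluorescence after stimulation buffer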
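Virally transduced U2OS (3.1 isoform, 4 h infection in dark at RT) → overnight 37 C → FluxOr + Red40 in HBSS/HEPES, 45 min → stimulation buffer, 2 min kinetic read → rate constant vs DMSO controls.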
RXFP1 antag – blocks the human relaxin receptor RXFP1. activity change, negative = inhibition, % at 57.5 µM. Q9HBX9. AID 1259400. 350,000 compounds, 0.59% hits. HEK293-RXFP1, relaxin-stimulated cAMP HTRF, 30 min; active compounds read low;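 active means activity change of -60% or lower, but not beyond a set lower limit; inconclusive means change between -60% and -40%, or beyond the set limit; inactive means change above -40%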
Target sequence (Q9HBX9 whole entry, looked up): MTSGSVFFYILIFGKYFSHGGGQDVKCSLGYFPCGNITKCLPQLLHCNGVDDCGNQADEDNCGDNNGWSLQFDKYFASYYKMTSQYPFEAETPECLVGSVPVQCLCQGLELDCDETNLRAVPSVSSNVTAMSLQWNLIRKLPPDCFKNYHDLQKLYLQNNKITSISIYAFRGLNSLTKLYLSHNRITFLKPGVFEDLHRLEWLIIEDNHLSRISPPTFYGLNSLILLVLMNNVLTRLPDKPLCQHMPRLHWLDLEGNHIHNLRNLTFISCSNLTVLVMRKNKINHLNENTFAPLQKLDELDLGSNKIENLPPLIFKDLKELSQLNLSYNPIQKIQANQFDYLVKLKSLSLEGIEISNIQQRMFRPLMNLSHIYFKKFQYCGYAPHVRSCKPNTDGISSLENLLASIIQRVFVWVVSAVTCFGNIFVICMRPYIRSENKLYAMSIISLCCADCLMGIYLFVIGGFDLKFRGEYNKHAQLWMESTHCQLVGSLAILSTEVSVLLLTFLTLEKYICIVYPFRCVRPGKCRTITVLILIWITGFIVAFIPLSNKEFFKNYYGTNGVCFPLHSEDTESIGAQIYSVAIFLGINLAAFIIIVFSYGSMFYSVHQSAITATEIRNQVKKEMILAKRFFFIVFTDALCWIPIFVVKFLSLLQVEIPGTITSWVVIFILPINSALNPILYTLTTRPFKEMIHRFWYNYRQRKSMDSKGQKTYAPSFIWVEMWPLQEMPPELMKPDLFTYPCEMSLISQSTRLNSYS
hERG WT inh – inhibitors of human wildtype KCNH2 potassium channel; activity change, % at 1.84 µM; U2OS, BacMam KCNH2, thallium flux FluxOr; active compounds read low; 340,000 compounds, 0.37% hits; Q12809;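 active means maximum activity change below -70%; inconclusive means maximum activity change between -70% and -50%; inactive means maximum activity change above -50%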
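U2OS cells transduced with wild-type KCNH2 virus are loaded with FluxOr dye for 45 min, and thallium flux is measured in kinetic reads before and after stimulation buffer. Rate constants are normalized to DMSO controls.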
RXFP1 agonist – activates the human relaxin receptor RXFP1; Q9HBX9; 370,000 compounds, 0.3% hits; AID 2676; Potency, µM (highest dose often 57.5 µM), inactives show at the top dose activation, most hits filed as activators; HEK293T-RXFP1 cAMP TR-FRET, 30 min; response scale: percent of porcine relaxin response, buffer zero; active means well fitted activation curve with a large enough effect; inconclusive means small, poorly fitted or top-dose-only effect; further: potency means the concentration at half of the fitted maximal effect; nearly all actives have a fitted effect of over 60% in size
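Agonist response is measured as cAMP accumulation in an RXFP1-transfected HEK293T line under PDE4 inhibition. Values are scaled between buffer-only and 29 nM porcine relaxin, and EC50s come from standard Hill equation fits.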
Starred values were filed as active, the others as inactive; i = inactive; ? = inconclusive; / = not tested or not shown. Sampled rows, rich in hits. Any-hit rate of the full collection: about 1.7%. On the % scale 0 is the no-effect control and ±100 the full control effect.

SMILES	pAkt inh	KCNH2 3.1 inh	RXFP1 antag	hERG WT inh	RXFP1 agonist
Cc1ccc(S(=O)(=O)Nc2ccccc2N=Cc2c(F)c(F)c(F)c(F)c2F)cc1	i	-13	-16	-10	/
CN(C)c1ccc(N=Nc2ccccc2C(=O)OCC(=O)N2CCCC2)cc1	i	-83*	-2	-26	-1%
COc1ccc(NC(=O)C(c2ccccc2)N2CCN(c3ccccn3)CC2)cc1Cl (stereo not drawn)	i	-109*	-8	15	-1%
CC(=O)NC(C)CCc1ccccc1 (stereo not drawn)	i	-3	?	-13	1%
CC1CCc2nn(CC(=O)N3CCN(C(=O)c4ccco4)CC3)cc2C1 (stereo not drawn)	i	7	1	5	0%
NS(=O)(=O)c1ccc(N2CCN(CCOc3ccc(Cl)cc3)CC2)nc1	i	-95*	-3	3	0%
N#C/C(=C\c1ccc(Cl)cc1)c1nc2ncccc2[nH]1	-105%*	-2	2	-3	0%
CCCC(=O)NC(c1ccc(C(C)C)cc1)c1ccc2cccnc2c1O (stereo not drawn)	i	-1	?	-2	0%
CCN1CCCC1CN(Cc1cc2ccc(C)cc2[nH]c1=O)C(=S)Nc1ccc(F)cc1 (stereo not drawn)	i	-85*	-4	-71*	0%
Cc1ccc(SC[C@H](c2ccccc2)N2CCN(C)CCC2=O)cc1	i	/	/	/	-1%
CCC(=O)N1c2ccc(S(=O)(=O)N3CCN(CC)CC3)cc2CC1C (stereo not drawn)	i	4	-7	0	3%
O=C(Nc1ccc(N2CCN(C(=O)c3ccc(Cl)cc3)CC2)cc1)c1cc2ccccc2o1	i	-111*	7	-117*	-1%
O=C(CN1CCN(CC(=O)Nc2ccccc2Cl)CC1)Nc1ccc2c(c1)OCCO2	i	-19	-3	-1	-1%
CCN(CC)CCNS(=O)(=O)c1ccc(Cl)cc1	i	-6	2	-2	2%
CCNc1nc(C)c2cc(Br)c(=O)n(CC)c2n1	-104%*	5	11	?	?
COc1ccc(C(=O)C=Cc2ccc(OCc3ccccc3)c(OC)c2)cc1OC	i	-72*	5	-11	/
CCOC(=O)C1(CCOc2ccccc2)CCN(Cc2cccc(OC)c2O)CC1	i	-113*	-5	-102*	-1%
COCCCn1c(=S)[nH]c2ncccc2c1=O	-122%*	-19	-8	1	1%
CN(C)Cc1c(C(=O)N/N=C/c2ccco2)nnn1-c1nonc1N	i	-1	13	3	1%
CCOCCCN(C)C1CCN(C(=O)c2oc3ccccc3c2NC(=O)c2ccc([N+](=O)[O-])cc2)CC1	i	-82*	-6	-122*	9%
O=C(Nc1ccc2c(c1)OCO2)N1CCN(c2ccc(F)cc2)CC1	i	/	5	-1	0%
CC(=NNC(=S)Nc1cccc(Cl)c1)c1ccccn1	i	3	16	19	/
CCN(C(=O)CSc1nc2ccccc2nc1Cc1cccc(OC)c1)c1cccc(C)c1	/	/	-25	/	?
Cc1ccc(S(=O)(=O)Nc2ccc(NC(=O)c3cccs3)cc2)cc1	i	8	-39	3	2%
COc1cccc2sc(N(CCN(C)C)C(=O)c3ccc4c(c3)CCCC4)nc12	i	/	-69*	25	1%
SMILES	pAkt inh	KCNH2 3.1 inh	RXFP1 antag	hERG WT inh	RXFP1 agonist
c1coc(CNc2c3c(nc4ncnn24)CCCC3)c1	i	-18	-2	2	8%
CCOC(=O)c1nc(NCc2ccccc2)sc1C	i	5	-5	-4	3%
Nc1nonc1C(=O)NCCN=Cc1ccccc1O	i	-3	-6	-5	5%
CC1(C)O[C@@H]2[C@H](O1)[C@@H](COS(=O)(=O)O)O[C@H]2n1cnc2c(N)ncnc21	/	/	/	/	16µM*
CCC(C)N(C(=O)COc1ccccc1C(=O)NCc1ccccc1)C1CCS(=O)(=O)C1 (stereo not drawn)	i	1	-16	-5	-1%
O=C(CCCOc1ccccc1)N1CCCc2ccccc21	i	9	9	0	5%
CSc1nc(=S)cc(C)[nH]1	i	15	?	-3	-1%
CSc1nc(SCC(=O)O)c2sc3nc(-c4ccccc4)c4c(c3c2n1)CCC4	i	2	0	-15	28µM*
OC(COCc1ccc(Cl)cc1)CN1CCN(CC(O)COCc2ccc(Cl)cc2)CC1 (stereo not drawn)	i	-88*	7	2	0%
COc1ccccc1C(=O)N/C(=C/c1ccccc1)C(=O)NC(CCSC)C(=O)O (stereo not drawn)	i	1	-6	-15	5%
O=S(=O)(NCC(c1ccco1)S(=O)(=O)c1ccccc1)c1cc(F)ccc1F (stereo not drawn)	/	/	-2	/	0%
COc1ccccc1NC(=O)CN1CCN(CC(=O)Nc2ccc(F)cc2)CC1	i	?	-3	-36	0%
CS(=O)(=O)c1nc(-c2ccc(F)cc2)cc(C(F)(F)F)n1	i	/	-22	-17	3%
CCC(C)N(C)Cc1cccc(C2(O)CCN(S(=O)(=O)c3ccc(F)c(C)c3)CC2)c1 (stereo not drawn)	i	-100*	-30	-43	1%
C=CCn1c(C2CC2)n[nH]c1=S	i	-3	0	/	2%
CSc1ccc(CN2CCCC(CNC(=O)c3ccc(F)cc3)C2)cc1 (stereo not drawn)	i	-78*	-12	0	-4%
O=[N+]([O-])c1cc(C(F)(F)F)ccc1NCCCCNS(=O)(=O)c1ccc(Cl)cc1	i	-103*	-18	-8	4%
COc1ccc2nc(SCC(=O)N3CCCCCC3)c(C#N)cc2c1	i	-88*	9	3	1%
Cc1ccc(N2CCN(S(=O)(=O)N3CCCCC3)CC2)c(C)c1	i	15	-70*	3	0%
Clc1ccc(-n2ncc3c(N4CCCCCC4)ncnc32)cc1	i	-10	/	-6	0%
CN(C)c1ccc(N=Nc2ccccc2C(=O)OCC(=O)N2CCCCCC2)cc1	i	2	7	10	2%
CCOc1ccc(CCNS(=O)(=O)c2ccc(-c3ccc(=O)[nH]n3)o2)cc1OCC	i	15	8	-1	2%
COCCNC(=O)COc1ncnc2scc(-c3ccc(F)cc3)c12	i	-112*	-1	-16	9%
C/C(=N\NC(=O)c1ccc(Br)cc1)c1ccccc1	-111%*	-26	-4	29	-1%
Cc1c(C(=O)NCc2cccs2)oc2ccccc12	i	-79*	-30	-2	0%
O=C(NCc1ccccc1)C1CCN(S(=O)(=O)c2ccc(N3CCCC3=O)cc2)CC1	i	-25	11	-7	1%

Screens as filed in PubChem BioAssay.
